Measurements from the supplement of paper PMC3545927.
This is one part of the list. The true hit rate is not given.

Molecular target: furin, P09958
Test: furin cleavage Z-score vs untreated control; higher = more cleavage, active = 3.5 or more, inactive = 1 or less, 8 variable residues between constant flanks
Method: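 Multiplexed peptide-cDNA fusion cleavage assay. 8-mer variable peptides flanked by constant Cys-Ala (N-term) and Ala-Gly-Asn-Ala-Ser-Ala-Ser-Ala (C-term) and conjugated to a cDNA oligonucleotide were bead-immobilised via the N-terminus. They were treated with purified furin at a 1:10 enzyme:substrate ratio in 50 mM HEPES pH 7.5, 1 mM CaCl2, 100 mM NaCl for 7.5, 15 or 30 min. Released cDNA was counted by next-generation sequencing, and log counts versus no-furin controls were lowess-adjusted and converted to robust Z-scores.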

furin, P09958, sequence (P09958 whole entry): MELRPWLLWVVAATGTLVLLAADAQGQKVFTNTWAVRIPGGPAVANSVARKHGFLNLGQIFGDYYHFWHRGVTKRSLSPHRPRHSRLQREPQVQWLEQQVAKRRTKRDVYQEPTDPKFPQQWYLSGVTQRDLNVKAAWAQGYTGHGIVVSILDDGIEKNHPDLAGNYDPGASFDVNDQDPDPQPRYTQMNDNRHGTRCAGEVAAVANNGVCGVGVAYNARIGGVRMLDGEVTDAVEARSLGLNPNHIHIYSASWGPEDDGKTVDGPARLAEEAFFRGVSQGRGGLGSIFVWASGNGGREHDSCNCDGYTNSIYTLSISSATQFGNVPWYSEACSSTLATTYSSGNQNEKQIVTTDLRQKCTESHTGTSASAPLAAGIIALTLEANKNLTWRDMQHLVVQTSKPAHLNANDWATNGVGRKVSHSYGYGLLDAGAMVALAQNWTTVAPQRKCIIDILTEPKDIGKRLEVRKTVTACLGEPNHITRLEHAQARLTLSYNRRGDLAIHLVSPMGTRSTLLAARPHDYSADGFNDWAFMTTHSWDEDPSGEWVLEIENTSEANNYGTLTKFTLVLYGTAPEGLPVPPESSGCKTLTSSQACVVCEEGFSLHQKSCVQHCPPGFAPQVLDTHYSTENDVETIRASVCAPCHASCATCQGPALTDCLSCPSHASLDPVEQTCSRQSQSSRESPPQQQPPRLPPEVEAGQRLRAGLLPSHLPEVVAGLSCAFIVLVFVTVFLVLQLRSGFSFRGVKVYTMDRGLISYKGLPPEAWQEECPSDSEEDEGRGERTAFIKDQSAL

| Sequence | furin cleavage Z-score (7.5 min) | furin cleavage Z-score (15 min) | furin cleavage Z-score (30 min) |
| --- | --- | --- | --- |
| CALLLALPQRAGNASASA [HC560] | -0.644 (inactive) | -0.224 (inactive) | -1.36 (inactive) |
| CAEVRTSTWVAGNASASA [HC2193] | 0.577 (inactive) | -0.283 (inactive) | 2.14 |
| CAIDVVCCSMAGNASASA [HC2104] | -0.251 (inactive) | 0.23 (inactive) | 1.61 |
| CATTHCSGSWAGNASASA [HC1875] | -0.832 (inactive) | -0.00567 (inactive) | -1.4 (inactive) |
| CAPCAAEEQKAGNASASA [HC1377] | 0.0863 (inactive) | -1.23 (inactive) | 0.435 (inactive) |
| CARKKRFVSSAGNASASA [FS-2213] | 9.34 (active) | 10.7 (active) | 11.2 (active) |
| CARKKRQLYSAGNASASA [FS-2967] | 7.88 (active) | 8.76 (active) | 9.63 (active) |
| CARKKRLKESAGNASASA [FS-2343] | 0.749 (inactive) | 2.21 | 1.93 |
| CARKKRRRESAGNASASA [FS-1903] | 4.55 (active) | 6.12 (active) | 4.85 (active) |
| CARNGRWEESAGNASASA [FS-3005] | -0.164 (inactive) | -0.44 (inactive) | 0.183 (inactive) |
| CASIVYEAADAGNASASA [HC266] | 0.365 (inactive) | 0.0281 (inactive) | 0.406 (inactive) |
| CASVGLGKVLAGNASASA [HC1081] | 0.567 (inactive) | 0.113 (inactive) | 1.61 |
| CAVLSRASRSAGNASASA [FS-104] | 9.22 (active) | 8.83 (active) | 7.05 (active) |
| CASKVRKSRSAGNASASA [FS-1166] | 10.9 (active) | 11.3 (active) | 8.46 (active) |
| CANKSRSARSAGNASASA [FS-467] | 7.95 (active) | 7.93 (active) | 7.08 (active) |
| CALNSRSARSAGNASASA [FS-1230] | 9.33 (active) | 9.86 (active) | 8.45 (active) |
| CAMEEHSQHLAGNASASA [HC9] | -0.427 (inactive) | 0.433 (inactive) | 0.518 (inactive) |
| CASVCGPVYCAGNASASA [HC411] | -0.739 (inactive) | -0.0378 (inactive) | 0.44 (inactive) |
| CALSQTKQSGAGNASASA [HC947] | -0.592 (inactive) | 0.456 (inactive) | -0.236 (inactive) |
| CAWGVLAGIAAGNASASA [HC337] | -1.66 (inactive) | -1.27 (inactive) | 0.739 (inactive) |
| CAARPDYNPPAGNASASA [HC1305] | -1.38 (inactive) | -0.196 (inactive) | -1.47 (inactive) |
| CAVVCCSMSWAGNASASA [HC2088] | -0.556 (inactive) | 1.09 | 0.406 (inactive) |

| Sequence | furin cleavage Z-score (7.5 min) | furin cleavage Z-score (15 min) | furin cleavage Z-score (30 min) |
| --- | --- | --- | --- |
| CARCHARKAVAGNASASA [HC1425] | 0.121 (inactive) | 0.298 (inactive) | -0.417 (inactive) |
| CACTPCSGSWAGNASASA [HC1840] | -0.759 (inactive) | -0.736 (inactive) | -0.368 (inactive) |
| CAYPWPLYGNAGNASASA [HC201] | -0.792 (inactive) | 1.01 | -0.667 (inactive) |
| CAPALRSARSAGNASASA [FS-66] | 0.638 (inactive) | 1.37 | 1.27 |
| CASKSRSARSAGNASASA [FS-500] | 10.3 (active) | 8.51 (active) | 6.45 (active) |
| CALNARYSRSAGNASASA [FS-52] | 8.29 (active) | 10.6 (active) | 9.13 (active) |
| CASKSRVSRLAGNASASA [FS-1488] | 3.43 | 1.78 | 3.65 (active) |
| CASAHRQPRLAGNASASA [FS-144] | 0.7 (inactive) | 0.218 (inactive) | 0.636 (inactive) |
| CARLWRKSRSAGNASASA [FS-189] | 9.72 (active) | 8.99 (active) | 8.13 (active) |
| CASVASSSASAGNASASA [HC1259] | -0.54 (inactive) | 0.0424 (inactive) | -0.501 (inactive) |
| CAYGSRHIRLAGNASASA [FS-1107] | 0.267 (inactive) | 1.21 | 2.07 |
| CAMEECSEHLAGNASASA [HC1732] | 0.304 (inactive) | -1.16 (inactive) | 0.588 (inactive) |
| CAAVPCHRPSAGNASASA [HC2303] | 0.31 (inactive) | -0.11 (inactive) | 0.292 (inactive) |
| CALGKVIDTLAGNASASA [HC220] | -0.0125 (inactive) | 0.316 (inactive) | -0.584 (inactive) |
| CATTKCSGSWAGNASASA [HC1874] | -0.691 (inactive) | -0.337 (inactive) | -0.205 (inactive) |
| CASGSRSSRSAGNASASA [FS-1409] | 0.457 (inactive) | 1.76 | 2.85 |
| CANKSRESRPAGNASASA [FS-1469] | -0.557 (inactive) | -0.538 (inactive) | -0.178 (inactive) |
| CATLSRSSRSAGNASASA [FS-1292] | 6.97 (active) | 8.07 (active) | 7.37 (active) |
| CANKSRSSRSAGNASASA [FS-180] | 8.13 (active) | 8.25 (active) | 6.67 (active) |
| CASKSRSSRSAGNASASA [FS-501] | 8.19 (active) | 9.38 (active) | 7.93 (active) |
| CAPRTCRNMWAGNASASA [HC1185] | -0.106 (inactive) | 1.74 | 0.874 (inactive) |
